The values below come from PubChem BioAssay (NCI).

Experiment in all cases: NCI-60 one-dose screen, 48 h (100 = growth as untreated, 0 = no growth, -100 = all killed)
Holding throughout (conditions): 10 µM unless noted

Experiment [1] has as its system DU-145 prostate.
For experiment [2], the system named is K-562 leukemia.
The test system of experiment [3] is MALME-3M melanoma.
Experiment [4] concerns MDA-MB-231 breast.
Experiment [5] has as its system RXF 393 renal.
Experiment [6] has as its system SF-268 CNS.
Experiment [7] deals with SF-295 CNS.
In experiment [8] the test system is SF-539 CNS.
Experiment [9] concerns UACC-257 melanoma.
Experiment [10] concerns M14 melanoma.

Compounds without any hit were thinned out: in the full panel of roughly 83,000, 20% have a hit.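 Cell lines were cultured in 96-well plates, exposed to a single compound concentration, and assessed for percent growth 48 hours later.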 Values without a mark were called inactive. Calls of active or inactive are those of the source. Rule for the calls: active = growth percent below 10; inactive = the rest.

As to `COc1ccc(-c2[nH]c3ccc(OC)cc3c2C=C(C#N)C#N)cc1`, the growth is 12.5% in [1]; 4.8% (active) in experiment [2]; 60% in experiment [3]; 53.7% in [4]; 34.4% in experiment [5]; 52.7% in [6]. Further, the growth in experiment [7] was -47.1% (active); in experiment [8], 23.2%; in experiment [9], 60.2%; in experiment [10], -13.3% (active).
Take `O=C(CCl)N1CCCc2ccccc21`: the growth in experiment [1] is 97.7%; in experiment [2], 101%; in experiment [3] it was 98.3%; in experiment [4], 99.5%; in experiment [5] it was 89.1%; in experiment [6], 94.9%. In addition, the growth in [7] was 95.7%; in experiment [8] it was 103%; in experiment [9], 107%; in experiment [10], 93.9%.
As to `O=C1C(Cl)=C(Nc2ccc3c(c2NC2=C(Cl)C(=O)c4ccccc4C2=O)C(=O)c2ccccc2C3=O)C(=O)c2ccccc21`, the growth in [1] is -83.9% (active); in experiment [2] it was 16.6%; in [3] it was -85.1% (active); in experiment [4] it was 14.6%; in [5] it was 48.5%; in [6], 39.5%. In addition, the growth in experiment [7] is 23.8%; in [8] it was 15%; in [9], -20.4% (active); in experiment [10], -64.8% (active).
With `COc1cc(C(=O)N2CCN(c3ccccc3OC)CC2)c(NC(=O)c2cnccn2)cc1OCc1ccccc1`, the growth was 104% in experiment [1]; 10.8% in [2]; 115% in experiment [3]; 73.1% in experiment [4]; 113% in experiment [5]; 114% in experiment [6]. The growth in experiment [7] is 97.5%; in experiment [8], 88.9%; in experiment [9], 78%; in [10] it was 98.4%.
For `CCOCc1nc2ccccc2c(=O)[nH]1`, the growth was 107% in [1]; 119% in [2]; 89.6% in [3]; 103% in experiment [4]; 117% in experiment [5]; 101% in experiment [6]. For the same compound, the growth is 99.6% in [7], 102% in [8], 108% in experiment [9] and 96.2% in experiment [10].
As to `O=C1NC(SCc2ccc(F)cc2)=N/C1=C/c1cccc(OCc2ccc(Cl)cc2)c1`, the growth is 80.6% in experiment [1]; 58.5% in [2]; 88.1% in [3]; 18.3% in experiment [4]; 55% in [5]; 74.3% in experiment [6]. Further, the growth in experiment [7] is -33.6% (active); in [8], 14.1%; in experiment [9], 95.8%; in experiment [10], 63.9%.
As to `O=C(CCc1nnco1)c1nc2ccc([N+](=O)[O-])cc2[nH]1`, the growth in experiment [1] is 107%; in experiment [2] it was 113%; in experiment [3], 105%; in experiment [4], 90.5%; in experiment [5], 117%; in experiment [6], 102%. Further, the growth in experiment [7] was 102%; in [8], 104%; in experiment [9] it was 112%; in experiment [10], 103%.
Regarding `CCOC(=O)c1c(C(F)(F)F)n([O-])c2ccc(Cl)cc2[n+]1=O`, the growth is -95.7% (active) in experiment [1]; -57.7% (active) in experiment [2]; -84.5% (active) in experiment [3]; -39.1% (active) in experiment [4]; -60.6% (active) in [5]; -49.5% (active) in experiment [6]. The growth in experiment [7] was -86% (active); in experiment [8] it was -96.1% (active); in experiment [9] it was -70.6% (active); in [10] it was -21.6% (active).
As for `Nc1c(C(=O)Nc2ccccn2)sc2nc3c(cc12)C(=O)CCC3`, the growth was 5.74% (active) in experiment [1]; 22.2% in experiment [2]; 58.2% in experiment [3]; 51.6% in experiment [4]; 1.88% (active) in [5]; 53.1% in [6]. Also, the growth in experiment [7] was 16.2%; in experiment [8] it was 14.6%; in experiment [9], 69.8%; in experiment [10], 18.3%.
For the compound `O=C(CCCC(=O)Nc1ccc(-n2nnc3cc(Cl)c(Cl)cc32)cc1)Nc1ccc(-n2nnc3cc(Cl)c(Cl)cc32)cc1`, the growth was 33.6% in experiment [1]; 54.8% in experiment [2]; 48.2% in [3]; 49.9% in [4]; 48.1% in experiment [5]; 60.8% in experiment [6]. For the same compound, the growth is 53.1% in experiment [7], 56.7% in [8], 66.5% in experiment [9] and 68% in [10].
In the case of `COC(=O)/C=C1\SC(=Nc2ccc(C(F)(F)F)cc2)N(CCc2c[nH]c3ccccc23)C1=O`, the growth in experiment [1] is -65.4% (active); in experiment [2], -0.591% (active); in experiment [3], -89.6% (active); in experiment [4], -63.7% (active); in [5], -70.2% (active); in experiment [6], -3.91% (active). The growth in experiment [7] is -81.4% (active); in experiment [8], -91.2% (active); in [9] it was -50.3% (active); in experiment [10], -45.6% (active).
For the compound `CCOC(=O)c1c(-c2ccc(O)cc2)c(C#N)c2c(C#N)c(N)nn2c1N`, the growth was 83% in experiment [1]; 19.8% in experiment [2]; 39.4% in experiment [3]; 67% in experiment [4]; 76.2% in experiment [5]; 71.8% in experiment [6]. Moreover, the growth was 79.9% in experiment [7], 66.9% in experiment [8], 93% in experiment [9] and 45.2% in experiment [10].
Consider `Nc1c(C(=O)c2ccccc2)sc2nc(-c3cc4ccccc4o3)cc(-c3ccc(Cl)cc3)c12`, for which the growth was 90.8% in experiment [1]; 102% in [2]; 101% in experiment [3]; 85.5% in [4]; 113% in [5]; 94.8% in experiment [6]. The growth is 129% in [7], 105% in [8], 104% in experiment [9] and 107% in experiment [10].
For the compound `O=[N+]([O-])c1cccc(CN(Cc2cccc([N+](=O)[O-])c2O)c2ccccc2)c1O`, the growth is 94.3% in experiment [1]; 60.5% in experiment [2]; 87.2% in [3]; 68.8% in [4]; 88.6% in [5]; 89.4% in [6]. The growth in experiment [7] was 66.6%; in experiment [8] it was 94.7%; in experiment [9] it was 93.3%; in experiment [10] it was 67.6%.
Consider `Cc1cc2ccccc2c[n+]1CC(=O)c1ccc(-c2ccccc2)cc1`, for which the growth in [1] is 65.8%; in experiment [2], 11%; in experiment [3], 71.4%; in experiment [4], 51.1%; in experiment [5] it was 62.5%; in experiment [6] it was 73.4%. In addition, the growth is 42.4% in [7], 75.5% in [8], 50.3% in experiment [9] and 47.3% in [10].
Turning to `Cc1cc(NC(=O)CNc2nc(Oc3ccc(F)cc3)nc(-c3ccc(F)cc3)n2)ccc1Cl`, the growth was 112% in [1]; 89.5% in experiment [2]; 109% in [3]; 106% in experiment [4]; 92.7% in experiment [5]; 100% in experiment [6]. For the same compound, the growth in experiment [7] was 96.9%; in [8], 109%; in experiment [9], 101%; in experiment [10], 104%.
Turning to `CN(C)CCCn1c2c(c3cc(-c4cccc(S(N)(=O)=O)c4)ccc3c1=O)C(=O)c1ccccc1-2`, the growth in experiment [1] is 67.9%; in experiment [2], 33.1%; in experiment [3] it was 67.1%; in experiment [4], 94.4%; in [5], 85.1%; in experiment [6], 51.6%. Also, the growth is 50.6% in experiment [7], 80.9% in experiment [8], 97.4% in experiment [9] and 62.7% in [10].
Regarding `O=c1[nH]c(-c2cccc(F)c2)cc2cc(F)ccc12`, the growth in experiment [1] is 30.1%; in [2], 14.1%; in [3] it was 73%; in experiment [4] it was 49.8%; in experiment [5], 9.93% (active); in [6] it was 68.4%. The growth in [7] is 8.3% (active); in experiment [8] it was -1.4% (active); in [9], 55.3%; in [10] it was 20.3%.
On to `COc1ccc(/C=C/C(=O)c2ccc(NC(=O)CSc3nnc(-c4ccc(OC)c(OC)c4)n3-c3ccccc3)cc2)cc1`, for which the growth is 40.8% in [1]; 8.42% (active) in experiment [2]; -75% (active) in experiment [3]; 1.36% (active) in experiment [4]; 94.4% in experiment [5]; 80.6% in experiment [6]. For the same compound, the growth in [7] is 91.4%; in experiment [8], 87.5%; in experiment [9], 90%; in [10] it was 36.2%.
Take `O=C(CCc1nnc2sc(OCc3ccccc3)nn12)c1nc2ccc([N+](=O)[O-])cc2[nH]1`: the growth in experiment [1] is 103%; in experiment [2], 87.7%; in experiment [3], 96.1%; in [4], 95.7%; in [5] it was 123%; in [6], 94.5%. For the same compound, the growth in [7] was 97%; in [8], 98.4%; in experiment [9] it was 106%; in experiment [10] it was 102%.
Take `COc1ccc2nc(-c3ccc(Cl)cc3)cc(-c3nnc(SC/C(=N/O)c4ccccc4)o3)c2c1`: the growth in [1] is 29.7%; in [2], 20.1%; in [3] it was 25.5%; in experiment [4], 49.6%; in experiment [5] it was 5.44% (active); in experiment [6], 55.3%. Also, the growth is 36.3% in experiment [7], 43.5% in experiment [8], 60.1% in experiment [9] and 25.2% in [10].
Consider `Nc1ccccc1NC(=O)c1ccc(CSc2nc(N3CCOCC3)c3cccn3n2)cc1`, for which the growth in experiment [1] was 9.93% (active); in [2], 5.46% (active); in [3] it was 30.9%; in experiment [4], 18.8%; in experiment [5], -6.46% (active); in [6] it was 4.84% (active). The growth in experiment [7] was 2.8% (active); in experiment [8], 15.2%; in [9], -3.3% (active); in experiment [10], 5.11% (active).
Consider `COc1ccc2c(c1)Oc1nc(N)c(C#N)c(N)c1C2Sc1ccc(O)cc1` (stereo not given), for which the growth was 105% in [1]; 14.6% in experiment [2]; 70.8% in experiment [3]; 79.4% in experiment [4]; 90.8% in experiment [5]; 95% in [6]. Further, the growth is 104% in experiment [7], 99.4% in experiment [8], 105% in experiment [9] and 103% in experiment [10].
As for `CC(=O)c1ccc(NC(=O)CSc2nnc(-c3cc(-c4ccc(Cl)cc4)nc4ccccc34)o2)cc1`, the growth is 90% in [1]; 63% in experiment [2]; 70.8% in [3]; 53.7% in experiment [4]; 87.2% in experiment [5]; 82.4% in [6]. Besides, the growth in experiment [7] is 88.3%; in experiment [8], 74.2%; in experiment [9] it was 97.5%; in experiment [10] it was 77.6%.
For `C[C@H]1[C@H](C)CC[C@]2(C(=O)OCCOCCOCC[P+](c3ccccc3)(c3ccccc3)c3ccccc3)CC[C@]3(C)C(=CC[C@@H]4[C@@]5(C)CC[C@H](OC(=O)C(Cl)Cl)C(C)(C)[C@@H]5CC[C@]43C)[C@H]12`, the growth in experiment [1] was 26%; in experiment [2] it was 0.14% (active); in experiment [3], -78.5% (active); in experiment [4] it was -0.496% (active); in experiment [5] it was -29.5% (active); in [6], 25.9%. Besides, the growth in [7] was -34.8% (active); in [8], 9.4% (active); in experiment [9], -13.6% (active); in experiment [10], 8.99% (active).
As for `C=C(C)[C@@H]1CC[C@]2(C(=O)OCCOCCOCC[P+](c3ccccc3)(c3ccccc3)c3ccccc3)CC[C@]3(C)[C@H](CC[C@@H]4[C@@]5(C)CC[C@H](OC(C)=O)C(C)(C)[C@@H]5CC[C@]43C)[C@@H]12`, the growth in [1] was -91.1% (active); in experiment [2], -74.3% (active); in experiment [3], -85.1% (active); in experiment [4], -91.3% (active); in experiment [5], -90.4% (active); in [6], -74.7% (active). In addition, the growth in experiment [7] is -92% (active); in experiment [8], -90.9% (active); in [9] it was -83.4% (active); in experiment [10], -83.1% (active).
